A selection: hits, their analogues and other compounds. The true share with any hit is near 2.9%.
CRFBP-R2 agonist = CRF-BP/CRF-R2 complex agonism; activation, % at 13.2 µM; HEK293 CRF-R2/CRF-BP, calcium dye fluorescence (FLIPR); percent of saturating CRF peptide response; actives 0.46% (n = 350,000); AID 588473;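 active = activation of at least 50%, plus an integration ratio under a set limit after plate pattern correction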
MEKK2wt PB1 HTS = raises or lowers MEK5 binding to wildtype human MEKK2 PB1 domain. actives 1.1% (n = 290,000). bead flow cytometry, Alexa488-MEK5 binding to MEKK2 WT; actives lie on both sides. binding response (% of control), % at 10 µM. Q9Y2U5. AID 1531; in the data active = binding response below about 67% or above about 130%
MEKK2 mut-MEK5 = signal of MEK5 binding to mutant human MEKK2 PB1 domain | actives 0.35% (n = 290,000) | bead flow cytometry, Alexa488-MEK5 binding to MEKK2 mutant | percent response, % at 10 µM; in the data active = percent response above about 24%, passing the limit was not always enough
CRFR2-BP antag = blocks CRF-induced signaling of the CRF-BP/CRF-R2 complex. HEK293 CRF-R2/CRF-BP, CRF-induced calcium fluorescence. inhibition, % at 11.8 µM. actives 0.59% (n = 350,000);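 active = inhibition of the ligand-induced calcium signal above about 50% at the single tested concentration, limit read from the data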
ABCB6 inh MLPCN = human ABCB6 transporter inhibition; Q9NP58; K562-ABCB6 porphyrin accumulation, flow cytometry, 1 h; hits give low values; actives 0.19% (n = 360,000); AID 602162; fluorescence ratio to DMSO, % at 10 µM;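 active = fluorescence ratio to DMSO below 75%, the collection mean minus 3 SD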;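 note: signal is porphyrin accumulated inside mitochondria; lower ratio means ABCB6 inhibition with less porphyrin fluorescence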
MEKK3 PB1 HTS = modulators (inhibitors or enhancers) of MEK5 binding to human MEKK3 PB1 domain; AID 1529; bead-based flow cytometry, Alexa488-MEK5 binding to MEKK3; actives lie on both sides; 0 = blocked by unlabeled MEK5, 100 = vehicle; binding response (% of control), % at 10 µM; Q99759; actives 1.4% (n = 290,000);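 active = binding response more than 3 SD above or below the average of its plate-row segment, actives on both sides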;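 note: Alexa488 bead fluorescence after subtracting the streptavidin-only scavenger bead signal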
MEKK2wt confirm = raises or lowers MEK5 binding to wildtype human MEKK2, retest; binding response (% of control), % at 10 µM; bead flow cytometry, Alexa488-MEK5 binding to MEKK2 WT; actives lie on both sides; actives 2.4% (n = 5,900); shares compounds with MEKK3 PB1 HTS; in the data active = binding response below about 16% or above about 210%; inactive = in between
MEKK2mut-MEK5 = signal of MEK5 binding to mutant human MEKK2, retest | shares compounds with MEKK3 PB1 HTS | percent response, % at 10 µM | AID 1893 | bead flow cytometry, Alexa488-MEK5 binding to MEKK2 mutant | actives 2% (n = 5,900); in the data active = percent response mostly above about 71%, no sharp cut-off; inactive = mostly below about 38%;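 note: higher means compound restores mutant binding toward wildtype level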
MEKK3-MEK5 inh = confirmation of inhibitors of MEK5 binding to human MEKK3 | shares compounds with MEKK3 PB1 HTS | bead flow cytometry, Alexa488-MEK5 binding to MEKK3; hits give low values | binding response (% of control), % at 10 µM | actives 1.8% (n = 5,900);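 active = binding response below 72% of control, or above a set upper limit, though filed actives all read lower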;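 note: lower values mean stronger disruption of MEK5 binding to MEKK3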
Large screens that a line does not name were inactive (follow-up assays come after a bar, where shown); [ ] = remark or other dose.

O=c1[nH]ncc(N/N=C\c2ccncc2)c1Cl	MEKK3 PB1 HTS 136 | MEKK2wt confirm inactive | MEKK2mut-MEK5 inactive | MEKK3-MEK5 inh inactive
O=c1[nH]cc(I)cc1I	MEKK2wt PB1 HTS 38[inhibitor], MEKK3 PB1 HTS 37[inhibitor] | MEKK2wt confirm inactive | MEKK2mut-MEK5 inactive | MEKK3-MEK5 inh inactive
CC(C(=O)Nc1ccc(OCc2ccccc2)cc1)N1CCCC1 (stereo not given)	none
NS(=O)(=O)c1cccc(NC(=O)COC(=O)CN2C(=O)c3ccccc3C2=O)c1	none (no result: MEKK2wt PB1 HTS, MEKK2 mut-MEK5, MEKK3 PB1 HTS)
OC(c1cccc(CN2CCCCC2)c1)c1ncc(-c2cccc(C(F)(F)F)c2)[nH]1 (stereo not given)	none (no result: CRFBP-R2 agonist, MEKK2wt PB1 HTS, MEKK2 mut-MEK5, CRFR2-BP antag, MEKK3 PB1 HTS)
Cc1ccccc1-n1c(SCc2c(C)noc2C)nnc1-c1cccnc1	MEKK2wt PB1 HTS 28[inhibitor], MEKK2 mut-MEK5 30 | MEKK2wt confirm inactive | MEKK2mut-MEK5 inactive | MEKK3-MEK5 inh inactive
CC1CCN(C(=O)COC(=O)Cn2cnc3ccccc32)CC1	none (no result: MEKK2wt PB1 HTS, MEKK2 mut-MEK5, MEKK3 PB1 HTS)
O=c1c2c3c(sc2nc2n1CCCC2)CCC3	MEKK3 PB1 HTS 72[inhibitor] | MEKK2wt confirm inactive | MEKK2mut-MEK5 inactive | MEKK3-MEK5 inh inactive
COc1ccc(CCNC(=O)Oc2ccccc2)cc1OC	none
Cc1ccccc1-n1c(C)nnc1SCC(=O)NNC(=O)c1ccccc1	MEKK3 PB1 HTS 148 | MEKK2wt confirm inactive | MEKK2mut-MEK5 inactive | MEKK3-MEK5 inh inactive
O=C(COC(=O)C1(c2cccc(F)c2)CCCC1)NCc1ccc2c(c1)OCO2	MEKK3 PB1 HTS 132 | MEKK2wt confirm inactive | MEKK2mut-MEK5 inactive | MEKK3-MEK5 inh inactive
Cc1cc(C)cc(OCCNC(=O)C2CCN(S(=O)(=O)c3ccccc3)CC2)c1	none
CCCCCCCCNC(C)C(O)c1ccc(SC(C)C)cc1 (stereo not given)	MEKK2wt PB1 HTS 142, MEKK2 mut-MEK5 48 | MEKK2wt confirm inactive | MEKK2mut-MEK5 inactive | MEKK3-MEK5 inh inactive
CC(C)C(=O)Nc1ccc2c(c1)nc1n2CCSC1	none
O[C@@H]1CN(Cc2ccccc2Cl)CC[C@H]1N1CCOCC1	none
CCCCNC(=O)CN(Cc1ccco1)S(=O)(=O)c1ccc(C(C)=O)cc1	none (no result: MEKK2wt PB1 HTS, MEKK2 mut-MEK5, MEKK3 PB1 HTS)
CC(=O)c1cccc(NC(=O)C2Cc3c(-c4ccccc4Oc4ccccc4)ccnc3O2)c1 (stereo not given)	none (no result: CRFBP-R2 agonist, MEKK2wt PB1 HTS, MEKK2 mut-MEK5, CRFR2-BP antag, MEKK3 PB1 HTS)
CCNc1ccc(Br)cc(C(=O)/C=C/c2c(Cl)cccc2Cl)c1=O	MEKK2wt PB1 HTS 47[inhibitor] | MEKK2wt confirm inactive | MEKK2mut-MEK5 inactive | MEKK3-MEK5 inh inactive
Cc1nc2c3ccccc3nc(NNC(=O)CCC(=O)NCCC(C)C)n2n1	MEKK3 PB1 HTS 130.0 | MEKK2wt confirm inactive | MEKK2mut-MEK5 inactive | MEKK3-MEK5 inh inactive
Cc1cc2cc(CN(CC3CCCO3)C(=S)NCc3ccco3)c(=O)[nH]c2cc1C (stereo not given)	MEKK3 PB1 HTS 147 | MEKK2wt confirm inactive | MEKK2mut-MEK5 inactive | MEKK3-MEK5 inh inactive
O=C(c1ccc(F)cc1)C1CCN(C(=O)c2ccccc2F)CC1	none
CCc1ccc(C(=O)NCc2ccc(Cl)cc2)cc1	MEKK3 PB1 HTS 71[inhibitor] | MEKK2wt confirm inactive | MEKK2mut-MEK5 inactive | MEKK3-MEK5 inh inactive
O=C(Nc1nc2ccsc2c(=O)s1)c1ccco1	none
Cc1cc[n+](CC[n+]2ccc(C)cc2)cc1	none (no result: MEKK2wt PB1 HTS, MEKK2 mut-MEK5, MEKK3 PB1 HTS)
O=C(Cn1ncc2c([nH]c3ccccc32)c1=O)NCCc1ccc(Cl)cc1	none

Screening data deposited in PubChem by several laboratories.
